Source: PubChem (National Center for Advancing Translational Sciences (NCATS))
MARV entry inh: inhibitors of Marburg virus binding or cell entry | AID 540276 | Marburg virus pseudotyped entry inhibition, cell reporter | 300,000 tested, 1.8% active | Potency, µM (titrated, usually from 37.8 µM), inactives show at the highest dose activity change, negative = inhibition, hits mostly inhibitors; calls by dose curve; tested in HEK293 cells; note: potency is the fitted concentration of half-maximal effect; % is set by controls: 0 for no effect and ±100 for the full control effect
CHX counter: counter-screen hit for Shiga toxin inhibitors, cycloheximide | cell reporter, cycloheximide protein synthesis inhibition counterscreen | max response, % | 300,000 tested, 12% active | AID 2314; in the data active = max response mostly above about 13%, no sharp cut-off; inactive = mostly below about 14%; note: read at 38.3 µM for the half of the compounds with a filed dose; 0% is about no effect
Shiga toxin inh: Shiga toxin inhibition; Vero cells, Shiga toxin protein synthesis inhibition reporter; 290,000 tested, 9.2% active; AID 2315; inhibition, % at 38.7 µM; in the data active = inhibition mostly above about 28%, no sharp cut-off; inactive = mostly below about 43%; note: 0% is about no effect
Lassa entry inh: Lassa virus entry inhibition; Lassa virus pseudotype entry inhibition, cell reporter; Potency, µM (top dose mostly 37.9 µM), for inactives: at the highest dose activity change, negative = inhibition, actives largely listed as inhibitors; 300,000 tested, 1.2% active; AID 540256; calls by dose curve; tested in HEK293 cells; note: potency is the fitted concentration of half-maximal effect; % is set by controls: 0 for no effect and ±100 for the full control effect; nearly all actives have a fitted effect of over 50% in size
AMA1-RON2 inh: AMA1-RON2 (P. falciparum) interaction inhibition. Potency, µM (doses to about 58.2 µM), for the others: top-dose activity change, negative = inhibition, actives largely listed as inhibitors. 360,000 tested, 0.2% active. AlphaScreen AMA1-biotinylated RON2 peptide binding; active = well fitted inhibition curve with a large enough effect; inconclusive = small, poorly fitted or top-dose-only effect; inactive = no such curve, though single readings can be large or run the other way;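 note: potency is the fitted concentration of half-maximal effect; 0% = vehicle wells and -100% = peptide control; nearly all actives have a fitted effect of over 45% in size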
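AMA1 (3D7) with his tag at 25 nM final met compounds first, then biotinylated RON2 peptide at 25 nM; detection used donor plus acceptor beads, 10 µg/mL apiece, read by AlphaScreen after 30 min at room temperature.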
The depositor's hits bear a star; ? = inconclusive; · = no result given; + = active, no number; [ ] = another dose, or the depositor's remark. The sample as a whole holds a higher share of hits than the screen did.

SMILES | MARV entry inh | CHX counter | Shiga toxin inh | Lassa entry inh | AMA1-RON2 inh
c1ccc(-c2nc3ccccc3nc2-c2ccccn2)nc1 | -14% | -1 | 12 | 3% | 22%
COc1ccc(C(c2nnnn2Cc2ccccc2)N2CCN(c3nc4ccccc4s3)CC2)cc1 (stereo not drawn) | ? | -3 | -8 | 11µM* | -3%
Cc1cc(C(=O)Nc2ccc(Br)cc2)cs1 | · | 47* | 83* | · | 14%
COc1ccc(Nc2nc(N)nc(CN3CCC(C)CC3)n2)cc1 | 6% | 4 | 18 | 9% | 21%
COc1cccc(CNc2nc3cc(-c4cnn(Cc5ccccc5)c4)sc3c(=O)n2C)c1 | · | · | · | · | -9%
Cc1ccc(CNC(=O)C(=O)NCC2OCCN2S(=O)(=O)c2ccc(Br)cc2)cc1 (stereo not drawn) | ? | 0 | -27 | 7.9µM* | -13%
CCCC(=O)Nc1ccc(Cl)c(-c2nc3ncccc3o2)c1 | 22%[46.1 µM] | 5 | -2 | 15%[46.1 µM] | -5%
CC(C)Sc1nc(NCc2ccco2)c2c3c(sc2n1)COC(C)(C)C3 | 4% | 21* | 92* | 15% | -2%
Cc1cc(C)cc(NC(=O)CCn2cnc3ccccc3c2=O)c1 | · | · | · | -1%[46.1 µM] | ·
CN(C(=O)c1cccc(NC(=O)Cc2ccccc2)c1)c1ccccc1 | · | 1 | 8 | · | 5%
CC(=O)c1ccc(Nc2cc(C)nc3c(C)cccc23)cc1 | · | 0 | 0 | · | -9%
Fc1ccc(NC(=S)Nc2cccc3ccccc23)cc1 | · | 42* | 70* | · | 46%
CCc1cc2c(nc1CC)CCN(CCC(C)=NO[C@H](C)c1cn([C@H](CO)Cc3ccccc3)nn1)C2 | -16%[14.2 µM] | · | · | · | ·
COCCCn1c(=O)c2sccc2n2c(CCCC(=O)Nc3ccc(F)c(F)c3)nnc12 | -11%[46.1 µM] | · | · | 6%[46.1 µM] | ·
Cc1ccc(C(=O)CC2(O)C(=O)N(CN3CCOCC3)c3ccccc32)cc1 (stereo not drawn) | 7%[46.1 µM] | 18* | 44* | 1% | 7%
N#C/C(=C\c1ccco1)C(=O)NCC1CCCO1 (stereo not drawn) | ? | 17* | 50* | 3% | 8%
N#C/C(=C(/O)c1cccc(F)c1)c1nc2ccccc2s1 | · | 12* | 8 | · | 0%
COc1ccccc1CNCC(=O)NCc1ccc(C)cc1 | · | 1 | -12 | · | -14%
O=c1c2ccccc2nnn1CSc1ccc2c(c1)OCCO2 | 11% | 52* | 26* | ? | -2%
O=C(COC(=O)CCc1nc2ccccc2c(=O)[nH]1)NC1CCS(=O)(=O)C1 (stereo not drawn) | · | 34* | 26 | · | -4%
O=C(NC1CCCC1)C(c1ccco1)N1CCC(O)(c2ccc(Cl)cc2)CC1 (stereo not drawn) | · | · | · | · | -4%
CCN(CC)C(=O)c1cc(-c2ccc3c(c2)OCO3)on1 | ? | 62* | 77* | ? | 0%
Cc1c(C(=O)Nc2ccccc2F)sc2nc3n(c(=O)c12)CCC3 | · | 45* | 95* | -12%[46.1 µM] | 16%
CCOC(=O)Cc1csc(NC(=O)Nc2ccc(Cl)cc2)n1 | ? | 2 | 19 | ? | -21%
CCOc1ccc(/C=C/C(=O)Nc2sc3c(c2C(=O)OC)CCC3)cc1 | · | · | · | 9%[46.1 µM] | ·
SMILES | MARV entry inh | CHX counter | Shiga toxin inh | Lassa entry inh | AMA1-RON2 inh
O=C(O)C1CC=CCC1C(=O)Nc1ccc2c(c1)OCCO2 (stereo not drawn) | -2%[46.1 µM] | 61* | 36* | 5% | 0%
CCCCNC(=S)NNC(=O)c1csc(C(C)C)c1 | ? | 16 | 30* | -1% | 64%
C=CCSc1nnc(-c2cc3c(s2)-c2ccccc2CC3)o1 | 7%[46.1 µM] | 14* | 52* | -9% | 210%
CSc1ccccc1OCc1cc(C(=O)N2CCNC(=O)C2)no1 | 9% | 13 | 31 | 10% | 0%
Cc1ccc(/C=N\NC(=O)Cc2noc3ccccc23)cc1 | ? | -3 | -4 | -21%[46.1 µM] | 4%
O=C(COCc1cc(-c2ccc3c(c2)OCO3)on1)Nc1cccnc1Cl | 19%[46.1 µM] | 25* | 29 | 2%[46.1 µM] | 41%
CCOC(=O)c1ccc(C(=O)OCC)nc1 | -1% | 16* | 35* | 12% | 0%
CCN(CC)CCCNC(=O)c1nn(-c2ccc(OC)c(Cl)c2)c(=O)c2c1c1ccccc1n2C | 8%[46.1 µM] | · | · | 8%[46.1 µM] | ·
NC1(N)OC(CN2C(=O)C3=C(CCCC3)C2=O)CS1 (stereo not drawn) | -6% | · | · | · | ·
Cc1ccc2[nH]c3c(NCCCN4CCCC4=O)ncnc3c2c1 | 6% | 31* | 71* | 21% | 11%
Nc1ccc(C(=O)Nc2ccc3cc(S(=O)(=O)O)ccc3c2)cc1 | ? | · | · | -5%[46.1 µM] | -1%
CCCCNC(=O)c1ccc(CS(=O)(=O)c2ccc(OC)cc2)o1 | · | 6 | -6 | · | 25%
O=C(O)CC(CC(=O)N1CCN(C(=O)c2ccco2)CC1)c1ccccc1 (stereo not drawn) | 20%[46.1 µM] | 10 | 3 | ? | -8%
Cc1ccc(CN2C3CCCC2CC(NC(=O)c2ccc(F)cc2)C3)cc1 (stereo not drawn) | 7.1µM* | 2 | -11 | -13% | 1%
Cc1ccccc1NC(=S)N1CCN(c2ccccc2)CC1 | 15%[46.1 µM] | -1 | · | 0%[46.1 µM] | -2%
COc1c(C)cccc1C(=O)Nc1ccc(Cl)c(-c2nc3cc(C)ccc3o2)c1 | -1%[46.1 µM] | · | · | ? | ·
CCCCC[C@@H](C)N1C[C@@H](COCc2ccccc2)Oc2cc(N3CCC[C@H]3COC)ccc2S1(=O)=O | · | · | · | · | -4%
CCOc1ccc(OCCN2CCCCC2)cc1 | 1% | 7 | 23 | -2% | -26%
Cc1ccc(OCc2cc(=O)n3cc(C)sc3n2)c(NC(=O)c2ccco2)c1 | · | · | · | -1%[46.1 µM] | ·
Nc1c(Cl)cc(C2=NCCn3c2c2ccc(C(F)(F)F)cc2[n+]3[O-])cc1Cl | · | · | · | · | 61%
CCc1ccc(S(=O)(=O)/N=C2\C=C(Nc3ccc(O)cc3)C(=O)c3ccccc32)cc1 | ? | 17* | 37 | 4.5µM* | 25µM*
CCn1c(=O)c(C(=O)Nc2ccccc2F)c(O)c2ccccc21 | · | 9.1* | 43 | · | 15%
CCc1nc2sc3c(O)cc(=O)[nH]c3c2cc1C | 3%[46.1 µM] | -8 | -12 | 0%[46.1 µM] | 17%
Cc1ccc(S(=O)(=O)N(C)c2ccc(C(=O)NCc3ccccc3F)cc2)cc1 | ? | · | · | ? | -18%
